Measurements: PubChem BioAssay (NCATS)
“And” between values parts separate entries of the source, which are not always exact repeats. Identical values can stand only once. Results filed as inconclusive are left out. Where a call stands in place of a potency, no number is given. More than one record can exist for a structure, and the calls need not agree. The source made the active and inactive calls. Unless noted, calls come from the whole dose curve; as a rule, active = well fitted curve in the direction sought with a large enough effect; inconclusive = small, poorly fitted or top-dose-only effect, or another doubt; inactive = no such curve, though single readings can be large; an effect the other way counts as inactive or inconclusive.

Tests used:
[1] = qHTS to identify inhibitors of the type 1 interferon - major histocompatibility complex class I in skeletal muscle: primary screen against the NCATS Mechanism Interrogation Plate v5.0 (MIPE) Libary (AID 1347411); note: nearly all actives have a fitted effect of over 65% in size
How it was run: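 Cells were genome-edited human myoblasts carrying a HiBit tag on endogenous HLA-B. They were treated with IFN-beta (4.0 ng/ml) and titrated compounds (top 46 uM) for 24 hrs before lytic HiBiT detection.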

[2] = target: Calcium and integrin-binding protein 1 (Homo sapiens) (UniProt Q99828); assay: Primary qHTS for Identification of Calcium Integrin Binding Protein 1 (CIB1) Competitor (AID 1508620); note: potency is the fitted concentration of half-maximal effect
How it was run: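 CIB1-GST (1 uM final) and compound incubated 15 min at room temperature before adding FITC-alphaIIb peptide tracer (100 nM final). Competition for binding read by fluorescence polarization (ex 480, em 540) after another 15 min at room temperature.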

[3] = Primary qHTS for inhibitors of nuclear receptor binding SET domain protein 2 (NSD2) in an isogenic RCH-ACV NSD2 p.E1099K mutant (9B) (AID 1645876); note: nearly all actives have a fitted effect of over 70% in size
[4] = target: Cytochrome P450 2D6 (Homo sapiens) (UniProt P10635); assay: Cytochrome P450 family 2 subfamily D member 6 (CYP2D6) small molecule antagonists: luciferase biochemical (cell-free) qHTS assay (AID 1645840; active = well fitted curve in the direction sought with a large enough effect in the repeat runs; an effect the other way counts as inactive or inconclusive; note: nearly all actives have a fitted effect of over 55% in size; note: potency is the fitted concentration of half-maximal effect)
How it was run: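 P450-Glo luminescent screen: recombinant CYP2D6 enzyme–proluciferin substrate mix preincubated with compound 10 min at room temperature, then NADPH regeneration added for 1 h at room temperature. Detection reagent added for 20 min; luciferin light read as relative luminescence units.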

[5] = Primary qHTS for inhibitors of nuclear receptor binding SET domain protein 2 (NSD2) in an RCH-ACV wild type WT cells (2C) (AID 1645877); note: nearly all actives have a fitted effect of over 70% in size; note: potency is the fitted concentration of half-maximal effect
[6] = target: Cytochrome P450 2C9 (Homo sapiens) (UniProt P11712); assay: Cytochrome P450 family 2 subfamily C member 9 (CYP2C9) small molecule antagonists: luciferase biochemical (cell-free) qHTS assay (AID 1645842; active = well fitted curve in the direction sought with a large enough effect in the repeat runs; an effect the other way counts as inactive or inconclusive; note: nearly all actives have a fitted effect of over 55% in size; note: potency is the fitted concentration of half-maximal effect)
How it was run: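 Luminescence, after 20 min with luciferin detection reagent, reflected CYP2C9 turnover during a 1 h NADPH-driven reaction at 37C. Enzyme-substrate mix contained 0.4% bovine serum albumin and was preincubated with compound 10 min at room temperature.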

[7] = target: Calcium and integrin-binding protein 1 (Homo sapiens) (UniProt Q99828); assay: Confirmatory qHTS for Identification of Calcium Integrin Binding Protein 1 (CIB1) Competitor (AID 1508617); details: CIB1 binding competition assay, biochemical qHTS; note: potency is the fitted concentration of half-maximal effect; nearly all actives have a fitted effect of over 65% in size
How it was run: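 Compounds at up to 114 uM final met 1 uM GST-tagged CIB1 for 15 min at room temperature (HEPES pH 7.4, 5 mM CaCl2). FITC-labelled alphaIIb peptide, 100 nM, added; polarization read after 15 min more.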

[8] = Redox Reaction Profiling qHTS: Assay Interference Panel against the NCATS CANVASS Library (AID 1347401)
How it was run: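 Cell-free redox surrogate: 5 uM resazurin + 200 uM DTT, 50 mM HEPES pH 7.3/50 mM NaCl; cpds pinned, 11-pt qHTS; Ex525/Em598 read t0 and t=15 min, dark.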

Chain of Cytochrome P450 2C9 (Homo sapiens) (P11712 whole entry, looked up): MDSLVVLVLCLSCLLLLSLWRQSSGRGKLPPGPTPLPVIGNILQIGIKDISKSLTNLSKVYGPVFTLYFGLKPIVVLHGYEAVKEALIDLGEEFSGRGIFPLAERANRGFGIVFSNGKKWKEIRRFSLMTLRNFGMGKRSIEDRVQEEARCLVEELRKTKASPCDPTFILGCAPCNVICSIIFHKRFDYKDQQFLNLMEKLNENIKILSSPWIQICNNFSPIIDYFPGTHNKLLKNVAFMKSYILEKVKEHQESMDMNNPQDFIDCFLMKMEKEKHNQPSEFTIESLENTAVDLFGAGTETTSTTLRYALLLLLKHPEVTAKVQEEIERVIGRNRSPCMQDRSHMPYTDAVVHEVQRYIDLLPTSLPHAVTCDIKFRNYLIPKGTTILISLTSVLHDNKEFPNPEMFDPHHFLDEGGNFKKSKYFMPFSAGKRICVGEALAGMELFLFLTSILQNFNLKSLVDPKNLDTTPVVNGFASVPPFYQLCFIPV
Chain of Cytochrome P450 2D6 (Homo sapiens) (P10635 whole entry, looked up): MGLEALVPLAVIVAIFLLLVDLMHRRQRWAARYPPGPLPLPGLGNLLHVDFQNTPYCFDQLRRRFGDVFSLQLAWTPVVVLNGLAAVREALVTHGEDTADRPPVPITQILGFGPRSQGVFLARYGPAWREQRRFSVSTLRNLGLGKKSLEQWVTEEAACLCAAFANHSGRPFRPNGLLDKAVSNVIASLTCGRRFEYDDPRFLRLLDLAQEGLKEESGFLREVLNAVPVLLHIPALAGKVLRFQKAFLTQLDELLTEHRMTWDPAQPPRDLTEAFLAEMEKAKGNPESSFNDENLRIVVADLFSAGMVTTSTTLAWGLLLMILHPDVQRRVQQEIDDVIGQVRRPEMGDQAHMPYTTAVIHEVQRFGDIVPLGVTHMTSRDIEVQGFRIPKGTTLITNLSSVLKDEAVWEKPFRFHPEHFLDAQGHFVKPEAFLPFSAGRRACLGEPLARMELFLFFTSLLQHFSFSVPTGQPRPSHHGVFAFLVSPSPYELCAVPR
Chain of Calcium and integrin-binding protein 1 (Homo sapiens) (Q99828 whole entry, looked up): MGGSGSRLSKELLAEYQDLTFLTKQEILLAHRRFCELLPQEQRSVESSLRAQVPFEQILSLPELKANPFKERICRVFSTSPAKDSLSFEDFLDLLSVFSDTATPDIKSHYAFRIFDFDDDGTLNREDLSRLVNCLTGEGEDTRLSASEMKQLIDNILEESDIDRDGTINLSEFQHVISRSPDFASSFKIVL

## COc1ccc2[nH]c(S(=O)Cc3ncc(C)c(OC)c3C)nc2c1 (centres undefined)
[1]
  outcome: inactive
[2]
  Potency: inactive
[3]
  Potency: inactive

## Cc1cccc(-c2nn3c(c2-c2ccnc4ccc(C(N)=O)cc24)CCC3)n1
[1]
  outcome: inactive
[2]
  Potency: inactive
[4]
  Potency: inactive
[3]
  Potency: inactive
[5]
  Potency: inactive

## CCc1cccc2c3c([nH]c12)[C@@](CC)(CC(=O)O)OCC3
[1]
  outcome: inactive
[2]
  Potency: inactive
[3]
  Potency: inactive
[5]
  Potency: inactive

## CNc1nc(C)nc(N[C@H]2CCC[C@@H](C(=O)NCc3ccc(C#N)cc3C(F)(F)F)C2)n1
[1]
  outcome: inactive
[2]
  Potency: inactive
[6]
  Potency: inactive
[3]
  Potency: inactive
[5]
  Potency: inactive

## N#CN1CCC[C@@H](n2nc(-c3ccc(Oc4ccc(F)cc4F)cc3)c(C(N)=O)c2N)C1
[1]
  outcome: inactive
[2]
  Potency: inactive
[5]
  Potency: 16.6 µM (active)

## Cc1c(F)cc(C(=O)NC2CC2)cc1-c1ccc(C(=O)NCC(C)(C)C)cn1
[1]
  outcome: inactive
[2]
  Potency: inactive
[4]
  Potency: inactive

## CC(C)[C@](O)(c1ccc2cc(OC(F)F)c(OC(F)F)cc2c1)c1cn[nH]n1
[1]
  outcome: inactive
[2]
  Potency: inactive

## C=C1C[C@@]2(O)O[C@@]3(C[C@H]2C(C)C)[C@@H](C)CC[C@@H]13
[1]
  outcome: inactive
[2]
  Potency: inactive
[3]
  Potency: inactive
[5]
  Potency: inactive

## Cc1ccccc1-n1nc(-c2c(-c3ccc(F)cc3)nn3c2NC[C@@H](CO)C3)ccc1=O
[1]
  outcome: inactive
[2]
  Potency: inactive
[4]
  Potency: inactive
[6]
  Potency: 6.74 µM (active)

## N#Cc1ccc(C2CCCc3cncn32)cc1 (centres undefined)
[1]
  outcome: inactive
[2]
  Potency: inactive
[4]
  Potency: 17.5 µM (active)
[3]
  Potency: inactive
[5]
  Potency: inactive

## CC(=O)OC1CC2C(C)(C)C(=O)C=CC2(C)C2CC(=O)C3=C(CCC3C3=CC(O)OC3=O)C12C (centres undefined)
[2]
  Potency: inactive

## COc1ccc(CC(NC(C)=O)C(=O)O)cc1 (centres undefined)
[7]
  Potency: 50.1 µM (active)
[3]
  Potency: inactive
[5]
  Potency: inactive

## C=C1CC[C@@]2(OC1)O[C@H]1CC3[C@@H]4CC=C5C[C@H](O[C@H]6OC[C@@H](O)C(O)[C@@H]6O[C@@H]6O[C@@H](C)[C@H](O)[C@@H](O[C@@H]7O[C@H](CO)[C@@H](O)[C@H](O)[C@H]7O)[C@H]6O)C[C@@H](O)[C@]5(C)C4CC[C@]3(C)[C@H]1[C@@H]2C (some centres undefined)
[2]
  Potency: inactive

## CC(C)N(CCCNC(=O)Nc1ccc(C(C)(C)C)cc1)C[C@H]1O[C@@H](n2ccc3c(N)ncnc32)[C@H](O)[C@@H]1O
[1]
  outcome: inactive
[2]
  Potency: inactive
[3]
  Potency: inactive
[5]
  Potency: inactive and 18.6 µM (active)

## Cc1nc(-c2cccnc2)sc1C(=O)Nc1ccccc1-c1cn2c(CN3CCOCC3)csc2n1
[1]
  outcome: inactive
[2]
  Potency: inactive
[3]
  Potency: inactive
[5]
  Potency: inactive

## Cn1cc(-c2c[nH]c3ncnc(N4CCOCC4)c23)cn1
[1]
  outcome: inactive
[2]
  Potency: inactive
[3]
  Potency: inactive
[5]
  Potency: 23.1 µM (active)

## O=C(O)CC1CCC(c2ccc(-c3ccc(Nc4ccc(C(F)(F)F)nc4)cn3)cc2)CC1 (centres undefined)
[1]
  outcome: inactive
[2]
  Potency: inactive
[6]
  Potency: inactive
[3]
  Potency: inactive
[5]
  Potency: inactive

## COc1cccc2c1c(O)c(C(=O)N(C)c1ccc(C(F)(F)F)cc1)c(=O)n2C
[1]
  outcome: inactive
[2]
  Potency: inactive
[4]
  Potency: inactive
[3]
  Potency: inactive
[5]
  Potency: inactive

## CCCCOc1nc(N)c2c(n1)N(Cc1cccc(CN3CCCC3)c1)CC(=O)N2
[1]
  outcome: inactive
[2]
  Potency: inactive
[4]
  Potency: 3.38 µM (active)
[6]
  Potency: inactive
[3]
  Potency: inactive
[5]
  Potency: inactive

## Cc1c(Cc2ccc3ccccc3n2)c2cc(F)ccc2n1CC(=O)O
[7]
  Potency: 50.1 µM (active)
[2]
  Potency: 44.7 µM (active)
[4]
  Potency: inactive
[3]
  Potency: inactive
[5]
  Potency: inactive

## COCCCc1sc(-c2ccccc2)nc1C(=O)Nc1ccccc1-c1nc2cc(CN3CCCC3)cnc2s1
[1]
  outcome: inactive
[2]
  Potency: inactive

## Nc1ncnc2c1C(=O)N(c1ccc(C3CCC(CC(=O)O)CC3)cc1)CCO2 (centres undefined)
[1]
  outcome: inactive
[2]
  Potency: inactive
[4]
  Potency: inactive
[6]
  Potency: inactive
[3]
  Potency: inactive
[5]
  Potency: inactive

## CC(=O)O[C@H]1C[C@@]2(C)[C@@H](CC[C@H]3[C@@]4(C)C=CC(=O)[C@@H](C)[C@@H]4[C@H](OC(C)=O)C(=O)[C@@]32C)/C1=C(\CCC=C(C)C)C(=O)O
[8]
  outcome: inactive
[2]
  Potency: inactive
[3]
  Potency: inactive
[5]
  Potency: inactive

## C/C(=C\CC/C(C)=C/CC[C@]1(C)CCc2cc(O)cc(C)c2O1)CC/C=C(\C)C(=O)O
[8]
  outcome: inactive
[2]
  Potency: inactive
[3]
  Potency: inactive
[5]
  Potency: inactive

## O=C(COCC(=O)N1CCN(C(c2ccccc2)c2ccccc2)CC1)Nc1ccc(Cl)cc1C(=O)O
[1]
  outcome: inactive
[2]
  Potency: inactive
[4]
  Potency: inactive
[3]
  Potency: inactive
[5]
  Potency: inactive

## CC(=O)NC1C(OC2CCC3(C)C(CCC4(C)C3CC=C3C5CC(C)(C)CCC5(C(=O)O)C(O)CC34C)C2(C)C)OC(CO)C(O)C1O (centres undefined)
[2]
  Potency: inactive

## CCC(CC)CC1(C(=O)Nc2ccccc2SC(=O)C(C)C)CCCCC1
[1]
  outcome: inactive
[2]
  Potency: inactive
[4]
  Potency: inactive
[6]
  Potency: 1.9 µM (active)
[3]
  Potency: inactive
[5]
  Potency: inactive
